# PubChem BioAssay (Tox21)
# “And” between values parts separate entries of the source, which are not always exact repeats. Identical values can stand only once. Inconclusive results are not listed. A call without a number means that no potency is given here. Some compounds were tested as several samples or in several runs, with calls that do not always agree. The source made the active and inactive calls. Unless noted, calls come from the whole dose curve; as a rule, active = well fitted curve in the direction sought with a large enough effect in the repeat runs; inconclusive = weak or mixed curves; inactive = no such curve, though single readings can be large; an effect the other way counts as inactive or inconclusive.
# Assays:
# [1] = qHTS assay to identify small molecule antagonists of the progesterone receptor (PR) signaling pathway - cell viability counter screen (AID 1346798); note: nearly all actives have a fitted effect of over 50% in size; note: potency is the fitted concentration of half-maximal effect; for activity change, negative = cytotoxicity: series mostly up to about 92 µM
# Procedure, shortened: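 CellTiter-Glo luminescence; PR-UAS-bla HEK293T, 3,000 cells/well; compound + R5020, 16 hr, 37C/5% CO2; 30 min RT before read.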
# [2] = qHTS assay to identify small molecule agonists of the progesterone receptor (PR) signaling pathway - cell viability counter screen (AID 1346799; calls by dose curve; note: nearly all actives have a fitted effect of over 45% in size; note: potency is the fitted concentration of half-maximal effect)
# Procedure, shortened: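 In parallel with the beta-lactamase readout, cytotoxicity toward PR-UAS-bla HEK293T cells was measured by CellTiter-Glo luminescence following 16 hr compound incubation in 2% charcoal-stripped FBS medium.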
# [3] = qHTS assay to identify small molecule agonists of the TGF-beta/Smad signaling pathway - cell viability counter screen (AID 1346829); note: nearly all actives have a fitted effect of over 45% in size; note: potency is the fitted concentration of half-maximal effect; for activity change, negative = cytotoxicity: top concentration of the series differs between compounds
# Procedure, shortened: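 HEK 293T SBE-bla line, 5 hr compound exposure at 37 C, multiplexed CellTiter-Glo viability read by luminescence.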
# [4] = qHTS assay to identify small molecule agonists of the TGF-beta/Smad signaling pathway (AID 1346859; active = well fitted activation curve with a large enough effect in the signal ratio in the repeat runs, not every such curve was filed as active; the % refers to the signal ratio; note: series mostly up to about 77 µM)
# Procedure, shortened: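 After overnight seeding, SBE-bla HEK 293T cells are dosed with compounds in DMSO and kept 5 hr at 37 C, 5% CO2. LiveBLAzer-type FRET substrate is then applied for 2 hr at room temperature.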
# [5] = biological target: Thyrotropin-releasing hormone receptor (Homo sapiens) (UniProt P34981); test: qHTS assay to identify small molecule antagonists of the thyrotropin-releasing hormone receptor (TRHR) signaling pathway (AID 1346877; active = well fitted inhibition curve with a large enough effect in the repeat runs, not every such curve was filed as active; note: series mostly up to about 51 µM)
# Sequence of Thyrotropin-releasing hormone receptor (Homo sapiens) (P34981 whole entry, looked up): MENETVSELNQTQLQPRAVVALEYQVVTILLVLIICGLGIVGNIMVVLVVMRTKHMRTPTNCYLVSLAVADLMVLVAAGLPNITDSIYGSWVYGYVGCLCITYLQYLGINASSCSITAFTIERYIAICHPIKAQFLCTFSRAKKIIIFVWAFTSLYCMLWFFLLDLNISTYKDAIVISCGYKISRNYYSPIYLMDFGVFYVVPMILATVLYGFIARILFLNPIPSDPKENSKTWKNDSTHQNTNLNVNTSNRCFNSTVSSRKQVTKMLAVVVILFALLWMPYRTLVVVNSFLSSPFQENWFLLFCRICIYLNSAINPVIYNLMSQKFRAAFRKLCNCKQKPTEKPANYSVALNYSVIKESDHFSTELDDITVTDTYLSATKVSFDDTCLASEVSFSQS
# Procedure, shortened: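 In this cell-based calcium flux format, HEK293 cells expressing TRHR received test compound for 5 min before the agonist TRH (1 nM final). Dye loading lasted 2 h at 37 °C.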
# [6] = biological target: Thyrotropin-releasing hormone receptor (Homo sapiens) (UniProt P34981); test: qHTS assay to identify small molecule agonists of the thyrotropin-releasing hormone receptor (TRHR) signaling pathway (AID 1346891; calls by dose curve; note: series mostly up to about 58 µM)
# Procedure, shortened: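 Compounds were tested as agonists at 15 concentrations, in triplicate, on TRHR-Hek293 cells; calcium-sensitive dye fluorescence was recorded for 3 min following addition.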
# [7] = Human pregnane X receptor (PXR) small molecule agonists, qHTS cell viability counter screen (AID 1346977); note: nearly all actives have a fitted effect of over 50% in size; note: potency is the fitted concentration of half-maximal effect
# Procedure, shortened: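 Viability counter screen: CellTiter-Fluor signal in PXR-Luc HepG2 cells, 24hr compound exposure, 37C, 5% CO2.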
# [8] = Caspase-3/7 induction in HepG2 cells by small molecules, qHTS assay (AID 1346978); note: nearly all actives have a fitted effect of over 15% in size; note: potency is the fitted concentration of half-maximal effect
# Procedure, shortened: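 Caspase-3/7 induction was measured by Caspase-Glo 3/7 luminescence (30 min, room temperature) after a 17 hr compound exposure of wild-type HepG2 cells seeded at 2,000 per well and pre-incubated 5 hr.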
# [9] = Caspase-3/7 induction in CHO-K1 cells by small molecules, qHTS cell viability counter screen (AID 1346979); note: nearly all actives have a fitted effect of over 35% in size; note: potency is the fitted concentration of half-maximal effect
# Procedure, shortened: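 Viability readout by fluorescence (CellTiter-Fluor) on wild-type CHO-K1 cells exposed for 16hr at 37C and 5% CO2 to compounds delivered in DMSO; reagent incubated 1hr before reading.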
# [10] = qHTS assay to identify small molecule antagonists of the TGF-beta/Smad signaling pathway - cell viability counter screen (AID 1346824); note: nearly all actives have a fitted effect of over 50% in size
# Procedure, shortened: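 Cytotoxicity counter-screen run in the same wells as the beta-lactamase Smad reporter read: CellTiter-Glo luminescence after 30 min at room temperature. HEK 293T SBE-bla cells had 5 hr compound exposure at 37 C with TGF-beta1 (0.25 ng/mL stock).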
SMILES,Potency [1],Potency [2],Potency [3],outcome [4],Potency [5],outcome [6],Potency [7],Potency [8],Potency [9],Potency [10],"activity change, negative = cytotoxicity [1]","activity change, negative = cytotoxicity [2]","activity change, negative = cytotoxicity [7]","activity change, negative = cytotoxicity [9]"
CC1=CC(=O)NS(=O)(=O)O1,inactive,inactive,inactive,inactive,inactive,inactive,inactive,inactive,inactive,,,,,
CCCCC(CC)COC(=O)CS (stereo unspecified),inactive,inactive,inactive,inactive,inactive,inactive,inactive,inactive,inactive,,,,,
O=S(=O)(O)c1ccc2ccccc2c1,inactive,inactive,inactive,inactive,inactive,inactive,inactive,inactive,inactive,,,,,
O=C(O)c1ccc2c(c1)C(=O)OC2=O,inactive,inactive,inactive,,inactive,,inactive,inactive,inactive,inactive,,,,
O=C(O)[C@H](O)[C@@H](O)[C@H](O)[C@H](O)CO,inactive,inactive,inactive,,,,inactive,inactive,inactive,inactive,,,,
CCCC(C)=O,inactive,inactive,inactive,,inactive,,inactive,inactive,inactive,inactive,,,,
CC(=O)Nc1ccccc1,inactive,inactive,inactive,,inactive,inactive,inactive,inactive,inactive,inactive,,,,
c1ccc2scnc2c1,inactive,inactive,inactive,,,,inactive,inactive,inactive,inactive,,,,
Cc1cc(C)c(C)cc1C,inactive,inactive,inactive,,inactive,,inactive,inactive,inactive,inactive,,,,
COS(C)(=O)=O,inactive,inactive,inactive,inactive,inactive,inactive,inactive,inactive,inactive,,,,,
CCCCCC(N)=O,inactive,inactive,inactive,,inactive,,inactive,inactive,inactive,inactive,,,,
O=C=NCCCCCCN=C=O,inactive,inactive,inactive,inactive,inactive,inactive,inactive,inactive,53.3 µM (active) and inactive,,,,,
ON=C1CCCCC1,inactive,inactive,inactive,,,,inactive,inactive,inactive,inactive,,,,
CC(C)(N)CO,inactive,inactive,inactive,inactive,inactive,inactive,inactive,inactive,inactive,,,,,
O=C(O)c1ccc(C(=O)O)cc1,inactive,inactive,inactive,,inactive,,inactive,inactive,inactive,inactive,,,,
CC1CCC2CC1C2(C)C (stereo unspecified),inactive,inactive,inactive,,inactive,inactive,inactive,inactive,inactive,inactive,,,,
Nc1cc([N+](=O)[O-])ccc1O,inactive,inactive,inactive,,inactive,inactive,39.8 µM (active) and 54.2 µM (active),inactive,54.5 µM (active) and 60.8 µM (active),inactive,,,,
C=C(C)C(=O)OCCOCCOCCOC(=O)C(=C)C,inactive,inactive,inactive,,inactive,inactive,inactive,inactive,inactive,inactive,,,,
CC(c1cc2ccccc2s1)N(O)C(N)=O (stereo unspecified),inactive,inactive,inactive,,inactive,,inactive,inactive,inactive,inactive,,,,
CC(=O)OCC(=O)[C@@]12N=C(C)O[C@@H]1C[C@H]1[C@@H]3CCC4=CC(=O)C=C[C@]4(C)[C@H]3[C@@H](O)C[C@@]12C,inactive,inactive,inactive,inactive,inactive,,inactive,inactive,inactive,,,,,
Cc1occc(=O)c1O,inactive,inactive,inactive,,inactive,inactive,inactive,inactive,inactive,inactive,,,,

SMILES,Potency [1],Potency [2],Potency [3],outcome [4],Potency [5],outcome [6],Potency [7],Potency [8],Potency [9],Potency [10],"activity change, negative = cytotoxicity [1]","activity change, negative = cytotoxicity [2]","activity change, negative = cytotoxicity [7]","activity change, negative = cytotoxicity [9]"
CCC(O)OCCCOC (stereo unspecified),inactive,inactive,inactive,inactive,inactive,inactive,22.4 µM (active) and inactive,inactive,5.59 µM (active) and inactive,,,,,
CCCCCCCCCCCCCCO,inactive,inactive,inactive,,inactive,,inactive,inactive,inactive,inactive,,,,
O=c1[nH]c(=O)n([C@H]2C[C@H](O)[C@@H](CO)O2)cc1Br,inactive,inactive,inactive,inactive,inactive,inactive,inactive,inactive,inactive,,,,,
O=C(Oc1ccccc1)c1ccccc1,inactive,inactive,inactive,,inactive,,inactive,inactive,inactive,inactive,,,,
O=C(OCCOCCOC(=O)c1ccccc1)c1ccccc1,inactive,inactive,inactive,,inactive,inactive,inactive,inactive,inactive,inactive,,,,
O=P(OC(CCl)CCl)(OC(CCl)CCl)OC(CCl)CCl,inactive,,inactive,,,,39.8 µM (active) and inactive,inactive,30.5 µM (active),inactive,,,,
O=C(CC(C(=O)OC1CCCCC1)S(=O)(=O)O)OC1CCCCC1 (stereo unspecified),inactive,inactive,inactive,,,,inactive,inactive,inactive,,,,,
CCCCCC/C(C=O)=C\c1ccccc1,inactive,inactive,inactive,,inactive,,inactive,inactive,inactive,,,,,
OCc1cccnc1,inactive,inactive,inactive,inactive,inactive,,inactive,inactive,inactive,,,,,
CCCCCCCCCCCCOCCO,,inactive,inactive,inactive,inactive,inactive,inactive,inactive,,inactive,,,,
CC1=CCC2CC1C2(C)C (stereo unspecified),inactive,inactive,inactive,inactive,inactive,,inactive,inactive,inactive,,,,,
C=C(C)C(=O)Nc1ccc(Cl)c(Cl)c1,inactive,inactive,inactive,,inactive,,inactive,inactive,,,,,,
CCCCCCCCCCCCCCCO,inactive,inactive,24.8 µM (active) and inactive,,,,inactive,inactive,24.5 µM (active) and inactive,,,,,
c1ccc2c(c1)ccc1ccccc12,inactive,inactive,inactive,,inactive,inactive,inactive,inactive,inactive,,,,,
CC(=O)Nc1cccc(O)c1,inactive,inactive,inactive,inactive,,,inactive,inactive,inactive,,,,,
CCCSc1ccc2nc(NC(=O)OC)[nH]c2c1,,inactive,inactive,inactive,inactive,,inactive,969 nM (active),,,,,,
C=C(C)C(=O)O[C@H]1C[C@@H]2CC[C@@]1(C)C2(C)C,,8.58 µM (active) and inactive,inactive,,inactive,,inactive,inactive,inactive,inactive,,,,
CCc1ccc(CCOc2ccc(CC3SC(=O)NC3=O)cc2)nc1 (stereo unspecified),,inactive,inactive,,inactive,,inactive,inactive,inactive,inactive,,,,
C[C@H]1C[C@H]2[C@@H]3CCC4=CC(=O)C=C[C@]4(C)[C@@]3(F)[C@@H](O)C[C@]2(C)[C@@]1(O)C(=O)CO,inactive,,inactive,inactive,,,inactive,inactive,inactive,inactive,,,,
O=C(O)c1cc(=O)c2c(OCC(O)COc3cccc4oc(C(=O)O)cc(=O)c34)cccc2o1,inactive,inactive,inactive,inactive,,,inactive,inactive,inactive,,,,,
N[C@@H](Cc1cc(I)c(Oc2cc(I)c(O)c(I)c2)c(I)c1)C(=O)O,inactive,,inactive,inactive,,,inactive,inactive,inactive,,,,,

SMILES,Potency [1],Potency [2],Potency [3],outcome [4],Potency [5],outcome [6],Potency [7],Potency [8],Potency [9],Potency [10],"activity change, negative = cytotoxicity [1]","activity change, negative = cytotoxicity [2]","activity change, negative = cytotoxicity [7]","activity change, negative = cytotoxicity [9]"
CN(C)CCC(c1ccc(Cl)cc1)c1ccccn1 (stereo unspecified),54.6 µM (active),,inactive,inactive,inactive,inactive,44.7 µM (active),inactive,inactive,,,,,
C#C[C@]1(O)CC[C@H]2[C@@H]3CCC4=CC(=O)CC[C@@H]4[C@H]3CC[C@@]21C,inactive,inactive,inactive,inactive,,,inactive,inactive,61.1 µM (active),,,,,
CCCCC(CC)COC(=O)C(C#N)=C(c1ccccc1)c1ccccc1 (stereo unspecified),inactive,,inactive,,inactive,inactive,inactive,inactive,48.6 µM (active) and 18.8 µM (active),inactive,,,,
O=C(O)CCCC[C@@H]1SC[C@@H]2NC(=O)N[C@@H]21,inactive,inactive,inactive,,,,inactive,inactive,inactive,,,,,
O=S1(=O)CC=CC1,inactive,inactive,inactive,inactive,inactive,,39.8 µM (active) and inactive,59 µM (active) and inactive,29.6 µM (active) and inactive,,,,,
CC(O)COCC(C)O (stereo unspecified),inactive,inactive,inactive,inactive,,,inactive,inactive,inactive,,,,,
CC1=C(C)S(=O)(=O)CCS1(=O)=O,,inactive,inactive,,inactive,,,inactive,,inactive,,,,
Cc1cccc(O)c1,inactive,inactive,inactive,inactive,,,inactive,inactive,inactive,,,,,
CCCCC(CC)COC(=O)CCCCC(=O)OCC(CC)CCCC (stereo unspecified),inactive,inactive,inactive,inactive,inactive,,inactive,inactive,inactive,,,,,
COc1cc(Cc2cnc(N)nc2N)cc(OC)c1OC,inactive,inactive,inactive,,inactive,,inactive,inactive,inactive,,,,,
COCCCOc1ccnc(CS(=O)c2nc3ccccc3[nH]2)c1C (stereo unspecified),inactive,,inactive,inactive,inactive,inactive,inactive,inactive,60.9 µM (active) and inactive,inactive,,,,
O=C(O)c1cc(O)c(O)c(O)c1,inactive,inactive,inactive,inactive,inactive,,49 µM (active) and inactive,inactive,30.9 µM (active),,,,,
CCCCCCCCCCCCS,inactive,inactive,inactive,,inactive,,inactive,inactive,inactive,,,,,
NNc1nncc2ccccc12,,,inactive,inactive,,,48.6 µM (active),inactive,43.3 µM (active),,-14.1% [at 18.9 µM] (inactive),-14.8% [at 19 µM] (inactive),6.87% [at 19 µM] (inactive),-0.255% [at 19 µM] (inactive)
CC(=O)CC(=O)Nc1ccccc1,inactive,inactive,inactive,,,,inactive,inactive,inactive,,,,,
CCOC(=O)NNc1nncc2ccccc12,inactive,inactive,inactive,inactive,,,inactive,inactive,inactive,,,,,
Cc1ccc(S(N)(=O)=O)cc1,inactive,inactive,inactive,,inactive,inactive,inactive,inactive,inactive,,,,,
COc1ccc2cc([C@H](C)C(=O)O)ccc2c1,inactive,inactive,inactive,inactive,,,inactive,,,,,,,
Cc1cnc(C(=O)NCCc2ccc(S(=O)(=O)NC(=O)NC3CCCCC3)cc2)cn1,inactive,inactive,inactive,inactive,,,inactive,inactive,inactive,,,,,
